LASV entry inh: qHTS for Inhibitors of binding or entry into cells for Lassa Virus; Lassa virus pseudotype entry inhibition, cell reporter; Potency, µM (titrated, usually from 37.9 µM), for inactives: at the top dose activity change, negative = inhibition, hits mostly inhibitors; actives 1.2% (n = 300,000); calls by dose curve; tested in HEK293 cells; note: nearly all actives have a fitted effect of over 50% in size
HCV inh: qHTS Assay for Inhibitors of Hepatitis C Virus (HCV). Huh7.5.1 HCVcc-Cre infection, luciferase reporter, 44 h. Potency, µM (titrated, usually from 41.8 µM), for inactives: at the top dose activity change, negative = inhibition, usual class: inhibitors. actives 3.4% (n = 340,000). AID 651820, 2012
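Cells seeded at 1,000/well and cultured 4 h, then compounds added followed by HCVcc-Cre virus (~0.5 moi). After 44 h further culture, luciferase substrate was added, plates held 15 min at room temperature, and luminescence read for 15 sec.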
MARV entry inh: qHTS for inhibitors of binding or entry into cells for Marburg Virus | Marburg virus pseudotyped entry inhibition, cell reporter | Potency, µM (series often up to 37.8 µM), without a hit: at the highest dose activity change, negative = inhibition, most hits filed as inhibitors | actives 1.8% (n = 300,000) | AID 540276, 2011; calls by dose curve; tested in HEK293 cells
RE007 growth inh: qHTS Assay for Inhibitors of the HIV-1 protein Vpr. S. pombe RE007 Vpr strain, BacTiter-Glo ATP luminescence, 24 h. actives 0.21% (n = 360,000). Potency, µM (highest dose often 92.2 µM), for inactives: at the highest dose activity change, negative = less growth, most hits filed as inhibitors; active = well fitted falling curve with a large enough effect; inconclusive = small, poorly fitted or top-dose-only effect; inactive = no such curve, though single readings can be large or run the other way; note: nearly all actives have a fitted effect of over 50% in size
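Fission yeast RE007 carrying one integrated HIV-1 vpr copy, seeded at OD 0.01 in PMG+AL medium with 23 nL pinned compound. Grown 24 h at 30 degrees; viability read by BacTiter-Glo luminescence after 5 min.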
Sm TGR block: qHTS Assay for the Inhibitors of Schistosoma Mansoni Peroxiredoxins; Schistosoma mansoni thioredoxin glutathione reductase (TGR), Q962Y6; purified TGR, DTNB reduction, TNB absorbance 405 nm; Potency, µM (top dose mostly 114 µM), without a hit: at the top dose activity change, negative = inhibition, hits mostly inhibitors; actives 3% (n = 360,000); AID 485364, 2010; note: nearly all actives have a fitted effect of over 60% in size
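First, TGR (20 nM dispensed) and NADPH were mixed with compound. Second, a 15 min room-temperature incubation followed. Third, further NADPH and then DTNB were added to start the reaction. Finally, TNB absorbance was monitored kinetically.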
FMDV inh: High Throughput Screening for Foot and Mouth Disease Virus Antivirals. Potency, µM (top dose mostly 57.9 µM), inactives show at the highest dose activity change, negative = inhibition, hits mostly inhibitors. actives 1.2% (n = 410,000). FMDV antiviral cell-based qHTS. AID 1159524, 2015; calls by dose curve; tested in HEK293T cells; note: read-out not given here; nearly all actives have a fitted effect of over 45% in size
* hit, by the source's call; ? = inconclusive; . = no result given; [ ] = remark or other dose. Shown are actives, neighbours in structure and some others; about 7.2% of the full set was active somewhere. Unless noted, calls come from the whole dose curve; as a rule, active = well fitted curve in the direction sought with a large enough effect; inconclusive = small, poorly fitted or top-dose-only effect, or another doubt; inactive = no such curve, though single readings can be large; an effect the other way counts as inactive or inconclusive. % is set by controls: 0 for no effect and ±100 for the full control effect; potency is the fitted concentration of half-maximal effect.

SMILES | LASV entry inh | HCV inh | MARV entry inh | RE007 growth inh | Sm TGR block | FMDV inh
CCOC(=O)c1cc2c(=O)n3ccccc3nc2n(Cc2ccco2)c1=NC(=O)c1ccc(OC)cc1 | 0.8% | -42.4% | ? | -0.8% | ? | -5.4%
COc1ccc(-c2[nH]c(-c3ccccc3)nc2SCC(=O)Nc2ccc3c(c2)OCCO3)cc1 | ? | . | ? | . | 6.6% | -10.1%
CCc1cc(C(=O)NCC2Cc3cc(C)cc(-c4cc(C(C)=O)ccc4F)c3O2)n(C)n1 (configuration not stated) | . | . | . | . | . | -23.8%
O=C(Nc1cccc(Cl)c1)C1CCN(c2nc3ccccc3nc2C(F)(F)F)CC1 | 19.8%[46.1 µM] | . | . | . | 4.9% | ?
CCCCn1nnc(NC(=S)NC(=O)c2ccc(OCC)c([N+](=O)[O-])c2)n1 | -17.4% | -29.5% | -5.9% | 8.9% | 39.8µM* | -12.0%
CCN1CCN(C(=O)c2cc(-c3ccco3)nc3ccccc23)CC1 | . | 5.7% | . | -9.4% | 28.2µM* | -8.0%
COc1cc(C(C2=C(O)CC(C)(C)CC2=O)C2C(=O)CC(C)(C)CC2=O)cc(OC)c1OC (configuration not stated) | -18.0% | 0.5% | 0.2%[46.1 µM] | 2.3% | 15.8µM* | -10.2%
COc1ccc(C=C2CS(=O)(=O)CC(=Cc3ccc(OC)cc3)C2=O)cc1 | . | . | . | ? | . | 12.6µM*
CC(OC(=O)c1cc(Br)ccc1O)C(=O)Nc1ccc(S(=O)(=O)N2CCCC2)cc1 (configuration not stated) | ? | ? | ? | -1.6% | 6.2% | 20µM*
CC(Nc1nc(-c2ccc(F)cc2)cs1)c1nc2cc(Cl)c(Cl)cc2n1CCOCCO (configuration not stated) | . | -15.4% | . | -3.9% | . | -12.3%
COC(=O)c1[nH]c2cc(OC)c(OC)cc2c1/C=N/Nc1ccccc1 | . | 10µM* | . | 2.3% | -25.3% | 5.5%
CCOc1cc(C2C3=C(CCCC3=O)Nc3ccc4ncccc4c32)ccc1O (configuration not stated) | -20.8% | 3.8% | ? | -5.9% | -18.6% | -1.9%
Cc1cccc(N(Cc2cc3ccccc3[nH]c2=O)C(=O)c2ccco2)c1C | 21.2% | 2.8% | 12.1% | 25.1% | -21.2% | -13.7%
c1cncc(CNc2nc(-c3cccnc3)nc3ccccc23)c1 | ? | 22.4µM* | -4.2%[46.1 µM] | 4.7% | 3.5% | -16.7%
CCc1ccc(-c2cc(C(F)(F)F)n3nc(C(=O)Nc4cnn(Cc5ccc(C)cc5)c4)cc3n2)s1 | ? | 11.2µM* | 9.2µM* | -6.5% | -26.4% | -19.0%
CC(C)(C)c1cc(C(=O)NNc2cccc(Cl)c2)n(Cc2ccccc2)n1 | ? | -23.8% | 11.2µM* | 138.7% | -2.6% | 33.0%
CCOC(=O)CCN1C(=O)[C@H]2[C@H]3[C@H](O)[C@H](O)C/C(=N\OCC(C)C)[C@@H]3CC[C@H]2C1=O | . | . | -10.9%[14.2 µM] | . | . | .
CCCCSc1nc2sc3c(c2c(=O)n1-c1ccc(OC)cc1)CCN(C)C3 | -18.1%[46.1 µM] | -23.5% | ? | -9.5% | -2.2% | -8.9%
CC(C)NC(=O)CCCN1C(=O)c2ccccc2Sc2ncccc21 | . | 10.0% | . | 1.2% | 79.4µM* | -6.4%
Cc1cc(C(C)(C)C)cc(C)c1S(=O)(=O)N1CC(=O)Nc2ccccc21 | 11.2µM* | ? | -34.6% | -0.4% | 6.0% | -19.9%
COCC(=O)Nc1cc(Cl)ccc1C | 16.4% | -2.6% | 16.1%[46.1 µM] | -1.4% | 0.0% | -17.7%
Cc1ccccc1Cn1cc(NC(=O)c2cc3nc(-c4ccco4)cc(C(F)(F)F)n3n2)cn1 | -5.2% | 10µM* | -10.4% | -11.4% | -2.5% | ?
O=C1C(=O)N(Cc2ccco2)C(c2cccc(Cl)c2)/C1=C(\O)c1ccc2c(c1)OCCO2 (configuration not stated) | 2.9% | 14.3% | 2.8% | 1.7% | 35.5µM* | -15.4%
COc1ccc(OC)c(CNC(=O)c2ccc3nc(C(C)C)oc3c2)c1 | -19.1%[46.1 µM] | . | . | . | -5.3% | 10.5%

Bioassay records (PubChem BioAssay)
